Shown are actives, neighbours in structure and some others; about 2.9% of the full set was active somewhere.
DRD3 antagonist = antagonists of human D3 dopamine receptor; D3R cells, DiscoveRx beta-arrestin luminescence, antagonist mode; stronger effect = lower value; max response, negative = inhibition, %; 360,000 compounds, 2.5% hits; P35462; in the data active = max response below about -50%; inconclusive = no clear call, values can overlap the other calls
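Cells expressing the human receptor were seeded at 1500 cells/well, incubated overnight at 37 degrees C in 5% CO2, then exposed to library compounds with dopamine controls for 90 minutes at 37 degrees C before luminescent detection.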
DRD3 agonist = agonists of human D3 dopamine receptor; D3R DiscoveRx beta-arrestin cells, luminescence, 90 min; max activation, %; 410,000 compounds, 0.58% hits; in the data active = max activation above about 30%
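Cells at 1500/well, incubated overnight, then treated with pinned compounds (dopamine as control) for 90 min at 37 degrees C. DiscoveRx reagent added for 30 - 60 minutes at room temperature; luminescence read.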
TSHR antag = blocks TSH signaling through the human TSH receptor; TSHR-expressing cells, TSH-stimulated cAMP HTRF, 2 h; stronger effect = lower value; activity change, negative = inhibition, % at 11.5 µM; 330,000 compounds, 0.2% hits; AID 504810; P16473;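 active = activity change below a set negative limit, meaning inhibition stronger than a set level, cut at about -70% in these data; inconclusive = activity change between two set negative limits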
Target sequence (P16473 whole entry, looked up): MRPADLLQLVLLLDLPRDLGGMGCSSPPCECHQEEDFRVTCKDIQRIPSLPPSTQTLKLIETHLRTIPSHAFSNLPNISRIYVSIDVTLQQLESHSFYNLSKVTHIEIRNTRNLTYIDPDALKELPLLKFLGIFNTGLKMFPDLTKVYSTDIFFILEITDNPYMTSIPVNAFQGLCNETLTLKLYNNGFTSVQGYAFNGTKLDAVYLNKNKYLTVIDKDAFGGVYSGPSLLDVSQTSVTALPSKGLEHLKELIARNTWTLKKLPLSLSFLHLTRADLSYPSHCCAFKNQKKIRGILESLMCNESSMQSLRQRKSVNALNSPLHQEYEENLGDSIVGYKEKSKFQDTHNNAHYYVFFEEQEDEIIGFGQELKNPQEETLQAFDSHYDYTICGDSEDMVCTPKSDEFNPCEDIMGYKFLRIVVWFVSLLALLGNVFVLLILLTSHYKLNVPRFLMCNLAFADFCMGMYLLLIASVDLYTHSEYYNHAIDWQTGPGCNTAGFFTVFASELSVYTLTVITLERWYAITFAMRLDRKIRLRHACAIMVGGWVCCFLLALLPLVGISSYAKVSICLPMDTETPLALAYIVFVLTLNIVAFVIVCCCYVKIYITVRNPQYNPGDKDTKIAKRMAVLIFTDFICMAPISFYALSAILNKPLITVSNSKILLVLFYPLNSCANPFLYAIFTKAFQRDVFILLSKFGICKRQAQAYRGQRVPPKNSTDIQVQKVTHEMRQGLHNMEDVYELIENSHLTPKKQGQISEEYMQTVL
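Freshly harvested TSHR cells receive pin-tooled compound, then EC80 TSH at 4nM final. After 2 hours at 37 deg C, antibody in lysis buffer and cAMP-d2 are added; 30 minutes at ambient temperature precede the HTRF read.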
B2AR arrestin = beta2AR (human) beta-arrestin recruitment activity | P07550 | beta-arrestin recruitment to beta2AR, cell-based reporter | Potency, µM (doses to about 46.1 µM), hits mostly activators | 330,000 compounds, 0.02% hits; active = well fitted activation curve with a large enough effect; inconclusive = small, poorly fitted or top-dose-only effect; note: nearly all actives have a fitted effect of over 65% in size
Each line names hits and unclear results; the compound was inactive in the other large screens; ! = a repeat was not active.

NCCNCCNCCN	DRD3 agonist 36!
O=[N+]([O-])c1ccc(NCCNc2ccc(Cl)nn2)cc1	DRD3 antagonist -74
OCCNCC(O)Cn1c2ccccc2c2ccccc21 (centres undefined)	none
CC(C)(Oc1ccc(Cl)cc1)C(=O)NC1CCN(Cc2ccccc2)CC1	DRD3 antagonist -82.3
Cc1cc(C(C)(C)C)ccc1OCCN1CCCC1	DRD3 antagonist -64
Cc1ccc2oc(C(=O)Nc3c(C(=O)Nc4cccc(Cl)c4)oc4ccccc34)cc(=O)c2c1	none (no result: DRD3 antagonist, TSHR antag, B2AR arrestin)
CCOC(=O)c1c(C)oc2nc(C)nc(NCCc3ccc(OCC)c(OCC)c3)c12	none (no result: DRD3 antagonist, TSHR antag, B2AR arrestin)
COc1ccc(N2CCN(Cc3cc4c(cc3Br)OCCO4)CC2)cc1	none
CCOC(=O)C(=CNc1cc(C)nn1-c1ccccc1)C(=O)OCC	DRD3 agonist 97.6
O=[N+]([O-])c1cc(-c2ncccn2)c([N+](=O)[O-])s1	DRD3 antagonist -104
CC(=O)Nc1ccc(CN2CCC2(C)C(=O)NC2CCN(Cc3ccccc3)CC2)cc1 (centres undefined)	none (no result: TSHR antag, B2AR arrestin)
OCC1(Cc2ccccc2)CCCN(Cc2ccc(-c3ccco3)cc2)C1 (centres undefined)	DRD3 antagonist -90
C[C@@H](C(=O)Nc1ccc2ccccc2c1)[C@H]1C[C@]1(C)[C@H](NC(=O)c1cccnc1)c1ccccc1	DRD3 antagonist -50
Cc1ccc(C)c(N2CCN(CCCNC(=O)Cn3ncc4c([nH]c5ccccc54)c3=O)CC2)c1	none (no result: DRD3 antagonist, TSHR antag, B2AR arrestin)
O=C(Cn1cnc2ccccc2c1=O)Nc1ccc(-c2nnc3n2CCCCC3)cc1	none
CCCCC1=CC2=C(c3ccco3)C(=O)C(C)(OC(=O)c3ccc(OC)cc3)C(=O)C2=CN1C1CCCCC1 (centres undefined)	DRD3 antagonist -91
Cc1ccc(S(=O)(=O)NC2=C(N3CCN(Cc4ccccc4)CC3)C(=O)c3ccccc3C2=O)cc1	DRD3 antagonist -60.4
Cc1ccnc(NC(c2ccsc2)c2ccc3ccc(C)nc3c2O)c1 (centres undefined)	DRD3 antagonist -98
COc1cccc(CNC(=O)CCC2CCCN(C(=O)c3ccc(C)nc3)C2)c1 (centres undefined)	none
CC1C/C(=N\NC(N)=S)c2cc(Cl)ccc2S1 (centres undefined)	B2AR arrestin 6.3µM
CCCCCCC1CC(CSC(=N)N)OC1=O (centres undefined)	DRD3 antagonist -59
CCc1ccccc1NC(=O)c1cc(C)no1	none
CN1CCc2c(sc(/N=C/c3cc(C(C)(C)C)ccc3O)c2C#N)C1	DRD3 antagonist -54
CC(NC(=O)CN(c1cccc(C(F)(F)F)c1)S(=O)(=O)c1ccc(Cl)c([N+](=O)[O-])c1)c1ccccc1 (centres undefined)	DRD3 antagonist -54
Cc1ccc(NC(=O)CSc2nc3ccc(NC(=O)c4cccs4)cc3s2)c(C)c1	none (no result: DRD3 antagonist, TSHR antag, B2AR arrestin)
Cn1c(=O)c2c(nc(CN3CCN(C(=O)c4ccco4)CC3)n2Cc2ccccc2)n(C)c1=O	none
Cc1ccc(NCCC(=O)c2ccc(Cl)cc2)cc1C	none
O=C(O)c1ccccc1NC(c1ccccc1)c1ccc2cccnc2c1O (centres undefined)	DRD3 antagonist -95 (no result: TSHR antag, B2AR arrestin)
Nc1c(C(=O)Nc2ccccc2)sc2nc3c(c(-c4ccco4)c12)CCCC3	none
O=C(NCc1ccc(Cl)cc1)C1CCN(S(=O)(=O)c2ccc3c(c2)CCCN3C(=O)C2CCC2)CC1	none (no result: DRD3 antagonist, TSHR antag, B2AR arrestin)
CCOc1ccccc1NC(=O)NCCN1CCCCC1	DRD3 antagonist inconclusive
COC(=O)NC(=S)Nc1ccc(Oc2ccc(Cl)cc2Cl)c(Cl)c1	DRD3 antagonist -65
OCC1(Cc2ccccc2)CCN(Cc2ccc(-c3ccco3)cc2)CC1	DRD3 antagonist -85
CN(C)c1ccc(C2CNC(c3ccc(Cl)c([N+](=O)[O-])c3)c3[nH]c4ccccc4c32)cc1 (centres undefined)	none
COc1ccc(N=C2C(=O)Nc3ccccc32)cc1	DRD3 antagonist inconclusive
CCC(c1nnnn1-c1c(C)cccc1C)N1CCN(C/C=C/c2ccccc2)CC1 (centres undefined)	DRD3 antagonist inconclusive (no result: TSHR antag, B2AR arrestin)
Cc1ccccc1-n1nc(C)c2cc(C(=O)NCc3cccnc3)sc21	DRD3 antagonist -60
N#CCC(=O)NCC1(c2ccccc2)CCCC1	none
O=C(Nc1ccccc1C(F)(F)F)c1noc2c1CCCCC2	none (no result: DRD3 antagonist, TSHR antag, B2AR arrestin)
O=C(NC1CCCC1)c1ccc2c(=O)n(Cc3ccccc3)c(SCc3ccccc3F)nc2c1	none (no result: DRD3 antagonist, TSHR antag, B2AR arrestin)
COc1ccc(C(=O)N2CCN(CCNC(=O)C(=O)Nc3ccc(F)cc3)CC2)cc1OC	none
CCCCCc1cc(=O)[nH]c(=S)[nH]1	none
COc1ccc2[nH]c3c(c2c1)CCN1C(=O)C(CC(=O)NCC24CC5CC(CC(C5)C2)C4)C[C@H](C(=O)N2CCOCC2)[C@@]31C (some centres undefined)	none
CCCCC1=CC2=C(c3ccco3)C(=O)C(C)(OC(=O)c3ccc(OC)cc3)C(=O)C2=CN1CCOC (centres undefined)	none
Cn1cnc([N+](=O)[O-])c1NC(C)(C)C	none
N#Cc1c(-c2ccccc2)nc(-c2ccccc2)[nH]c1=O	DRD3 antagonist -58
O=C(CSc1nnc(COc2ccccc2)n1-c1ccccc1)c1cccs1	none
CCCCCC(=O)Nc1cccc(C2=NOC3(C2)C[C@@H](C(N)=O)N(C(=O)Cc2ccc([N+](=O)[O-])cc2)C3)c1 (some centres undefined)	DRD3 antagonist -56
CCN(CC)c1cc2c(cc1F)c(=O)c(S(=O)(=O)c1ccc(C)cc1)cn2Cc1ccc(F)cc1	none (no result: DRD3 antagonist, TSHR antag, B2AR arrestin)
COC(=O)c1c(NC(=O)CN2CCCc3ccccc32)sc(C)c1C	DRD3 antagonist -60
O=C(CCC(=O)Nc1ccc(Cl)cc1)N/N=C/c1ccc2c(c1)OCO2	TSHR antag -71.9
Cc1ccc(C(c2ccc(C)o2)c2cccc([N+](=O)[O-])c2O)o1	DRD3 antagonist -73
Cc1cccc(C(=O)NCCN2CCCC2)c1	DRD3 antagonist -65.9
O=[N+]([O-])c1cc(S(=O)(=O)Nc2ccccc2)ccc1-n1nnc2ccccc21	DRD3 antagonist -61
COC(=O)c1ccc(N/N=C/c2cc([N+](=O)[O-])cc(OC)c2O)cc1	none
CCOc1ccc(NC(=O)CSc2ncc3c(n2)-c2ccccc2N(C)S3(=O)=O)cc1	none (no result: DRD3 antagonist, TSHR antag, B2AR arrestin)
O=C(CN1CCN(S(=O)(=O)c2cc(Cl)ccc2Cl)CC1)Nc1cccc(F)c1	none (no result: DRD3 antagonist, TSHR antag, B2AR arrestin)
CCOc1cc(CN2CCCC(C(=O)c3cccc(C(F)(F)F)c3)C2)ccc1O (centres undefined)	DRD3 antagonist -70
CCOc1ccccc1N1CCN(Cc2cnc(-c3ccccc3)[nH]2)CC1	DRD3 antagonist -94
Cc1ccc(C(C)C)c(OCC(=O)N/N=C/c2cccn2C)c1	DRD3 agonist 31
CCOC(=O)c1c(C)oc2nc(C)nc(NCC3CCN(Cc4ccccc4C)CC3)c12	none (no result: DRD3 antagonist, TSHR antag, B2AR arrestin)
COCCCn1c(SCc2nnc(-c3ccccc3)o2)nc2sc3c(c2c1=O)CCC3	none

Assay outcomes: PubChem, National Center for Advancing Translational Sciences (NCATS)
